Data published in PubChem BioAssay (NCI).
Several values for one entry are separate records, joined by “and”; a condition that tells them apart may be missing. Equal values may be shown once. About 83,000 compounds went through this panel and 20% of them were active in at least one assay; those are over-represented in the sample as a whole.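 Assay: single dose, 48 h. Readout: percent growth (0 = no net growth; negative = cell death). Active: <10.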 Activity calls are given as the source filed them.

These molecules were tested on KM12 colon (assay: NCI-60 one-dose screen, 48 h (100 = growth as untreated, 0 = no growth, -100 = all killed)). Details: 10 µM.
Procedure: Growth inhibition of the KM12 human tumor cell line is measured as a screen for anti-cancer activity. Cells are grown in 96 well plates and exposed to the test compound for 48 hours. Compounds are tested at a single concentration, which is 10^-5 M for most compounds. The reported endpoint is percent growth (GI% or GIPRCNT), where numbers from 0 - 100% represent growth inhibition, and numbers from -100% - 0 represent cell death. For example, a value of 40 represents 60% growth inhibition. A value of 0 means no net growth occurred over the course of the experiment. A value of -40 indicates 40% of cells at the beginning of the experiment died by the end of the experiment. A value of -100 means all cells are dead at the end of the experiment.
NCI-60 Human Tumor Cell Lines Screen was performed using the standard one-dose NCI protocol, which is described in more detail at https://dtp.cancer.gov/discovery_development/nci-60/default.htm.
Compounds with GIPRCNT values below 10 were considered active. Activity score was based on GIPRCNT using the following formula: […]
Score is 0 for GIPRCNT values of 100 or above, 50 for GIPRCNT values of 0, and 100 for GIPRCNT values of -100.
CC(C)C1(NC(=O)C2CC3c4cccc5[nH]cc(c45)CC3N(C)C2)OC2(O)C3CCCN3C(=O)C(Cc3ccccc3)N2C1=O (stereo not given) was tested, and the growth was 106% (inactive). O=[N+]([O-])c1ccc(N(CCO)CCO)c2c1no[n+]2[O-] was tested, and the growth was -40.1% (active). In the case of COc1cc(/C=C/[N+](=O)[O-])cc(Br)c1OC, the growth is reported as 15.2% (inactive). In the case of C=C1C(=O)O[C@@H]2C[C@@H](C)[C@@H]3C=CC(=O)[C@@]3(C)[C@@H](O)[C@H]12, the growth is reported as -84.3% (active). With CCCCCCCC[N+]12CN3CN(CN(C3)C1)C2 the growth was 98.4% (inactive). With O=[N+]([O-])/C=C/c1ccc(Cl)cc1[N+](=O)[O-] the growth was 29.1% (inactive). With [Cl][Hg][c]1ccc(Cl)s1 the growth was 91.1% (inactive). With O=C1C=Cc2ccccc2C1=O the growth was 110% (inactive). For COC(C(=O)C(O)C(C)O)C1Cc2cc3cc(OC4CC(OC(C)=O)C(OC5CC(O)C(OC)C(C)O5)C(C)O4)cc(O)c3c(O)c2C(=O)C1OC1CC(OC2CC(OC3CC(C)(O)C(OC(=O)C(C)C)C(C)O3)C(O)C(C)O2)C(O)C(C)O1 (stereo not given), the growth was -10.4% (active). In the case of NC(Cc1ccccc1)c1ccccc1 (stereo not given), the growth is reported as 104% (inactive) and 110% (inactive). In the case of O=C(CBr)Nc1ccc(Cl)cc1, the growth is reported as 102% (inactive). COS(=O)(=O)c1ccccc1 was tested, and the growth was 104% (inactive). For O=[N+]([O-])/C=C/c1ccc([N+](=O)[O-])cc1, the growth was -54.2% (active) and 99.7% (inactive). In the case of [O-][n+]1ccccc1S, the growth is reported as 46.5% (inactive). For CC[C@@H](C)[C@@H]1NC(=O)C(NC(=O)C(CC(C)C)N(C)C(=O)C2CCCN2C(=O)C(C)O)C(C)OC(=O)C(Cc2ccc(OC)cc2)N(C)C(=O)C2CCCN2C(=O)C(CC(C)C)NC(=O)C(C)C(=O)C(C(C)C)OC(=O)C[C@H]1O (stereo not given in full), the growth was -49.8% (active). For CCOP(=O)(OCC)/C(C#N)=C/c1ccc(Br)cc1, the growth was 109% (inactive). O=S(=O)(F)c1ccc(Cl)cc1 was tested, and the growth was 104% (inactive). With O=C(CCl)Nc1ccc(Cl)cc1 the growth was 67.8% (inactive). CS(=N)(=O)CCC(N)C(=O)O (stereo not given) was tested, and the growth was 115% (inactive). In the case of COC1CC2C=C(C)/C=C/C=C/C(=O)NC(c3ccccc3)C/C=C/CCC(O)CC(=O)C2=C1O (stereo not given), the growth is reported as -76.1% (active). In the case of [Cl][Hg][c]1ccc2ccccc2c1, the growth is reported as 1.74% (active). With Oc1ccccc1-c1ccccc1 the growth was 102% (inactive) and 109% (inactive). With CC[C@@]1(O)C[C@H](OC2CC(N(C)C)C(O)C(C)O2)c2c(cc3c(c2O)C(=O)c2c(O)ccc(O)c2C3=O)[C@H]1C(=O)OC (stereo not given in full) the growth was -58.1% (active). For CC(Cc1ccc2c(c1)OCO2)NN (stereo not given), the growth was 103% (inactive). C[CH2][Hg][S]c1ccccc1C(=O)O was tested, and the growth was 69.9% (inactive). For COc1cc(/C=C/[N+](=O)[O-])cc(OC)c1OC, the growth was 18.2% (inactive). CCOP(=O)(OCC)C(O)c1ccccc1Cl (stereo not given) was tested, and the growth was 103% (inactive). COC12C(COC(N)=O)C3=C(C(=O)C(C)=C(N)C3=O)N1CC1C2N1C (stereo not given) was tested, and the growth was 64.2% (inactive). With COc1ccccc1/C=C/[N+](=O)[O-] the growth was 65.9% (inactive). With COc1ccc(/C=C\[N+](=O)[O-])cc1OC the growth was 33.7% (inactive) and 57.2% (inactive). With N#CCc1ccccc1 the growth was 111% (inactive). For COc1cc([C@@H]2c3cc4c(c(O)c3C[C@H]3COC(=O)[C@@H]32)OCO4)cc(OC)c1OC, the growth was 0.358% (active). For COc1ccc2c(ccc3oc([N+](=O)[O-])cc32)c1, the growth was -5.99% (active). COC(=O)C1C(O)C(C)C(O)C(C)/C=C\C=C(C)C(=O)Nc2c(C)c(OC(C)=O)c3c(c2O)C(=O)C(C)=C2OCOC(=C23)C(C)=CC(C)(O)C(O)C(C)C1O (stereo not given) was tested, and the growth was 102% (inactive). With O=[P+](O)c1ccccc1 the growth was 107% (inactive). Cc1ccc(C(=O)C2C(c3ccccc3)N2C2CCCCC2)cc1 (stereo not given) was tested, and the growth was 111% (inactive) and 100% (inactive). With Oc1c(I)cc(I)cc1I the growth was 110% (inactive). With CC(=O)[O][Hg][c]1c(C)c(C)cc(C)c1C the growth was 50.5% (inactive). In the case of CN(CCCl)c1ccc(/C=C/C2=[N+](C)c3ccccc3C2(C)C)cc1, the growth is reported as 12.6% (inactive). [Cl][Sn]([c]1ccccc1)([c]1ccccc1)[c]1ccccc1 was tested, and the growth was -71.3% (active).
